Test results taken from the supplement of paper PMC5662767.

test system: Drosophila S2 cl14 SmoIP sensor cells; test: normalized SmoIP GFP fluorescence (untreated unstimulated = 0%, untreated Hh-stimulated = 100%); higher = more Smo activation sensor fluorescence; settings: stimulation: Hh conditioned medium (+Hh); compound concentration: 2 uM; 24 h
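Also: flow cytometry read-out as median GFP intensity of gated cells, compounds added 30 min before Hh-conditioned or mock medium, mock-treated cells serving as unstimulated baseline.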

Structure (SMILES) | normalized SmoIP GFP fluorescence [%]
CC(=O)OCC[N+](C)(C)C [Acetylcholine-chloride] | 104
Clc1ccc2c(c1)CCc1cccnc1C2=C1CCNCC1 [desloratadine] | 109
COc1ccc(CNCc2cccc3ccccc23)cc1 | 111
CCC[C@H](NC(=O)/C(C#N)=C/c1cccc(Br)n1)c1ccccc1 | 114
CC(=O)Nc1cccc2c1c(Sc1ccc(Cl)cc1)c(C)n2CC(=O)O | 114

same assay, conditions: stimulation: mock conditioned medium (-Hh); compound concentration: 2 uM; 24 h

Structure (SMILES) | normalized SmoIP GFP fluorescence [%]
CCN(CC)CC(=O)Nc1c(C)cccc1C [Lidocaine] | 2.97
CN(C)C(=O)c1ccc(S(=O)(=O)c2ccc(NC(=O)[C@@](C)(O)C(F)(F)F)c(Cl)c2)cc1 | -2.1
CN(C)CCc1c[nH]c2ccc(Cn3cncn3)cc12 [Rizatriptan-Benzoate(Maxalt)] | -0.265
O=C(NOC[C@H](O)CO)c1ccc(F)c(F)c1Nc1ccc(I)cc1F | 77.1
CCOc1ccn(-c2ccc(F)cc2)c(=O)c1C(=O)Nc1ccc(Oc2ccnc(N)c2Cl)c(F)c1 | -5.22
COc1ccc(S(=O)(=O)N(C(C)=O)c2ccccc2/C=C/c2cc[n+]([O-])cc2)cc1 | 1.03
C=CC(=O)Nc1cccc(Sc2nc(Nc3ccc(N4CCN(C)CC4)cc3)ncc2Cl)c1 | 36.2
COc1cc2c(Nc3ccc(NC(=O)c4ccccc4)cc3)ncnc2cc1OCCCN1CCOCC1 | 6.52
CC(=O)OCC[N+](C)(C)C [Acetylcholine-chloride] | -16.8
c1cn2cc(-c3ccc4cn[nH]c4c3)nc(Nc3ccc(N4CCOCC4)cc3)c2n1 | 2.97
CS(=O)(=O)c1ccc(C(=O)Nc2ccc(Cl)c(-c3ccccn3)c2)c(Cl)c1 | 36.8
COCCCC/C(=N\OCCN)c1ccc(C(F)(F)F)cc1 [Fluvoxamine-maleate] | 11
Clc1ccc2c(c1)CCc1cccnc1C2=C1CCNCC1 [desloratadine] | 1.21
N#C/C(=C\c1ccc(O)c(O)c1)C(=O)NCc1ccccc1 | 9.54
O=C(c1cc(Cc2n[nH]c(=O)c3ccccc23)ccc1F)N1CCN(C(=O)C2CC2)CC1 [AZD2281(Olaparib)] | 1.35
COC(=O)Nc1ccc(-c2nc(N3CCOCC3)c3cnn(C4CCN(C(=O)OC)CC4)c3n2)cc1 | -12.5
COc1cc2/c(=N/c3ccc(Br)cc3F)nc[nH]c2cc1OCC1CCN(C)CC1 [Vandetanib] | 60.9

Structure (SMILES) | normalized SmoIP GFP fluorescence [%]
COC(=O)N[C@H](C(=O)N[C@@H](Cc1ccccc1)[C@@H](O)CN(Cc1ccc(-c2ccccn2)cc1)NC(=O)[C@@H](NC(=O)OC)C(C)(C)C)C(C)(C)C [Atazanavir] | -0.0496
Cc1cc(NC(=O)Nc2ccc(N(C)C)cc2)c2cc(F)cc(F)c2n1 | 24.9
COc1ccc(CNCc2cccc3ccccc23)cc1 | -2.82
CCOC(=O)Nc1cc(-c2ccc(C)c(NS(C)(=O)=O)c2)nn2c(C)nnc12 [bromosporine] | 49.9
C=CC(=O)Nc1cccc(Oc2nc(Nc3ccc(N4CCN(C)CC4)cc3)ncc2Cl)c1 | 11
COc1cc2nccc(Oc3ccc(NC(=O)C4(C(=O)Nc5ccc(F)cc5)CC4)cc3)c2cc1OC | 3.51
C#CCC(Cc1cnc2nc(N)nc(N)c2n1)c1ccc(C(=O)N[C@@H](CCC(=O)O)C(=O)O)cc1 (some centres undefined) [Pralatrexate(Folotyn)] | 13.3
C[C@]12CC[C@@H]3c4ccc(O)cc4CC[C@H]3[C@@H]1CCC2=O [Estrone] | 5.12
c1cnc2cc3c(cc2n1)[C@@H]1CNC[C@H]3C1 [Varenicline-tartrate] | 2.97
CCc1cc(Nc2nccc(-c3c(-c4ccc(OC)c(C(=O)Nc5c(F)cccc5F)c4)nc4ccccn34)n2)c(OC)cc1N1CCC(N2CCN(S(C)(=O)=O)CC2)CC1 | 25.3
COc1nc(C)cnc1NS(=O)(=O)c1cccnc1-c1ccc(-c2nnco2)cc1 [Zibotentan(ZD4054)] | -1.13
Cc1nc(C(=O)NCC(=O)O)c(O)c2ccc(Oc3ccccc3)cc12 | 11
CCC[C@H](NC(=O)/C(C#N)=C/c1cccc(Br)n1)c1ccccc1 | 15.7
CC(=O)Nc1cccc2c1c(Sc1ccc(Cl)cc1)c(C)n2CC(=O)O | -3.05
O=C(Nc1c[nH]nc1-c1nc2ccc(CN3CCOCC3)cc2[nH]1)NC1CC1 | 94.8
Cc1cn([C@H]2C=C[C@@H](CO)O2)c(=O)[nH]c1=O [Stavudine] | -2.1
C=CC[N+]1([C@H]2C[C@H]3[C@@H]4CC[C@H]5C[C@H](O)[C@@H](N6CCOCC6)C[C@]5(C)[C@H]4CC[C@]3(C)[C@H]2OC(C)=O)CCCC1 [Rocuronium-bromide] | 10.2
